# Data reported in PubChem BioAssay AID1259415 (National Center for Advancing Translational Sciences (NCATS), 2018).
# About 18,000 (4.4%) of roughly 410,000 compounds were called active. Not shown: some 7% with an inconclusive outcome. For the sample, actives were picked, then their nearest neighbours and some compounds at random. A number with no mark means an inactive call. No stated cut-off is given here; in the data, active means activity change below about -60%; inconclusive means no clear call, values can overlap the other calls; inactive means above about -39%.
# Assay: qHTS Assay for inhibitors of the human cytomegalovirus (HCMV)
# Details: HFF cells, HCMV-luciferase reporter, 72 h; at 57.5 µM; stronger effect = lower value
# Outline: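 Compounds were evaluated in HFFs infected with an HCMV luciferase reporter virus (MOI 1 PFU/cell). Luciferase in lysates collected 72 h post infection served as the replication measure.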
# On the % scale 0 is the no-effect control and ±100 the full control effect.
row,SMILES,"activity change, negative = inhibition"
1,CCC(=O)/C=C1\Sc2ccccc2N1CC,-68.7% (active)
2,COc1ccc(CCNC(=O)CCCn2c(=O)c3ccccc3n(Cc3ccc(C)cc3)c2=O)cc1OC,8.21%
3,CCc1cc2c(cc(C(=O)OC)n2Cc2nc(-c3ccc(C)cc3)oc2C)s1,4.7%
4,Cc1csc2nc(COc3ccc(NC(=O)COc4ccccc4)cc3)cc(=O)n12,-18.6%
5,Cc1ccc(-c2nc3cccc(C)n3c2Nc2ccc3c(c2)OCCO3)cc1,76%
6,CCN(C(=O)Cn1c(=O)nc(-c2ccccc2)c2cc(Cl)ccc21)c1cccc(C)c1,-20.1%
7,O=S(=O)(c1ccc(Br)cc1)c1nnn2c1nc(NC1CCCCCC1)c1sccc12,-2.26%
8,CCOc1ccc(Nc2oc(/C=C/c3ccc(F)cc3)nc2C#N)cc1,11.4%
9,O=C(CCl)N(Cc1cccc([N+](=O)[O-])c1)c1cccc(Cl)c1,-99.6% (active)
10,Cn1c(Cc2csc(N)n2)nnc1SC/C=C/c1ccccc1,-18.7%
11,CC(=O)NN1C(=O)c2ccccc2NC1c1ccccc1 (stereo not drawn),44.7%
12,COC(=O)c1scc(-c2ccc(C)cc2)c1S(=O)(=O)Nc1cc(Cl)c(OC)cc1OC,-32.1%
13,CCOc1ccccc1OCCCNCc1ccccc1,-10.8%
14,CCCCNC(=O)c1onc(CSc2cccc(OC)c2)c1C(=O)O,31.1%
15,CCN(CC)c1ccc(NC(=O)CN2CCN(c3ccccn3)CC2)cc1,28.5%
16,Cc1oc2ncnc(N3CCOCC3)c2c1C(=O)NCCc1ccccc1,-27.7%
17,O=C(CSc1cn(CC(=O)N2CCOCC2)c2ccccc12)Nc1ccccc1,19.2%
18,COc1ccc(NC(=O)CCCN2C(=O)CCn3nc(-c4cn(C)c5ccccc45)cc32)cc1OC,-28.9%
19,O=C(NCc1ccc(Cl)cc1)c1ccc2c(c1)nnn2C1CCCC1,-1.14%
20,COc1ccc(CNc2nc(-c3ccccc3)nn2C(=O)c2ccccc2OC)cc1,-16.2%
21,COc1ccccc1CN1CCC(CNC(=O)c2cnn(-c3cccc(Cl)c3)c2C2CCN(C(=O)OC(C)(C)C)CC2)CC1,-108% (active)
22,Cc1n[nH]c(C)c1S(=O)(=O)N1CCCC(C(=O)NCC2COc3ccccc3O2)C1 (stereo not drawn),-37.1%

row,SMILES,"activity change, negative = inhibition"
1,CC(C)(C)c1ccc(S(=O)(=O)N2CCN(C(=O)c3cc(-c4ccc(Br)cc4)n[nH]3)CC2)cc1,0%
2,O=c1c(=O)n(Cc2c(F)cccc2Cl)ccn1Cc1ccccc1,-4.43%
3,CN1CCN(C(=O)CCc2ncc(C(F)(F)F)cc2Cl)CC1,-28.5%
4,Cc1cccc(Cn2c(=O)n(CCC(=O)NCCc3ccc(Cl)cc3)c(=O)c3sccc32)c1,-10.1%
5,CCC(=O)N1CCc2cc(S(=O)(=O)NC(Cc3ccccc3)C(=O)NCc3ccc(C)cc3)ccc21 (stereo not drawn),5.04%
6,CCSc1nsc(NC(=O)Nc2cccc(C(C)=O)c2)n1,-74.9% (active)
7,CCCCC[C@H](C)N1C[C@@H](COCc2ccccc2)Oc2cc(N3CCC[C@@H]3CO)ccc2S1(=O)=O,15%
8,CCCc1ccc(OCc2ccc(C(=O)N/N=C/c3cccc([N+](=O)[O-])c3)o2)c(OC)c1,-67.9% (active)
9,OC(CNCC1CCCO1)Cn1c2ccc(Br)cc2c2cc(Br)ccc21 (stereo not drawn),2.12%
10,Cc1cc(C)c2nc3nc(C)cc(C)c3c(N)c2c1,-100% (active)
11,Cc1c(C(=O)OC(C)C)sc(NC(=O)c2cccnc2)c1C#N,4.66%
12,COC(=O)[C@]1(S(=O)(=O)c2ccccc2)C[C@@H]2ON=C(c3ccc(OC)cc3)[C@@H]2C1,13.3%
13,Cc1c2cnn(-c3ccccc3)c(=O)c2c(C)n1C(C)C(=O)Nc1ccc(Br)cc1F (stereo not drawn),-30.3%
14,COc1ccccc1N1CCN(c2ccc(=O)n(CC(=O)NCc3ccc(OC(C)C)cc3)n2)CC1,13.7%
15,CC(C)N(Cc1ccccc1)C(=O)COC(=O)c1ccccc1SCC(=O)N1CCCC1,-8.52%
16,COc1cc(OC)cc(C(=O)N[C@H](C(=O)OCC(=O)NC(C)c2ccccc2)C(C)C)c1 (stereo partly drawn),-6.95%
17,Cn1c(C(=O)NCCCN2CCN(c3cccc(Cl)c3)CC2)cc2c(=O)n(C)c3ccccc3c21,-68.6% (active)
18,CCn1c(=O)c(=O)n(CC)c2cc(N3CCCCC3)c(NC(=O)c3ccc(Cl)cc3)cc21,-11.3%
19,COc1ccc(NS(=O)(=O)c2cc(NC(=O)CC(=O)c3ccc([N+](=O)[O-])cc3)ccc2C)cc1,-28.9%
20,COc1ccc(CCNC(=O)CCCCn2c(=O)c3ccccc3n(Cc3ccccc3C)c2=O)cc1OC,-31.9%
21,CC(NC(=O)c1ccccc1F)c1cccc2ccccc12 (stereo not drawn),-5.98%
22,Cc1cc2cc3n(c2nn1)N=C(Cl)CC3,-74.2% (active)

row,SMILES,"activity change, negative = inhibition"
1,CN(C)CCCn1c(-c2ccc(Cl)cc2)csc1=Nc1ccccc1,-19.8%
2,CN(c1ccccc1)S(=O)(=O)c1cccc(C(=O)NNC(=O)c2ccncc2)c1,-31.6%
3,COc1ccc(CNC(=O)Cn2nnc(-c3ccc(S(C)(=O)=O)cc3)n2)cc1,21.5%
4,O=C(c1cccc(Br)c1)N1CCN(Cc2cc(=O)n3nc(-c4ccccc4)sc3n2)CC1,-19.8%
5,O=C(OC12CC3CC(CC(C3)C1)C2)c1ccc(NCc2cc(O)ccc2O)cc1,-100% (active)
6,CCN(C(=O)Cn1cc(S(=O)(=O)N2CCN(c3ccccc3F)CC2)c2ccccc2c1=O)c1ccc(C)c(C)c1,3.86%
7,CCCN(c1ccc(C)cc1)c1nc(=O)c2cccnc2s1,-20.6%
8,CCc1nnc(SCC(=O)Nc2cc(OC)ccc2OC)nc1CC,0%
9,Cc1cc2oc(C(=O)N(Cc3ccc(Cl)cc3)Cc3ccco3)c(C)c2cc1Cl,-14.8%
10,O=[N+]([O-])c1ccc(NCCCO)c(C(F)(F)F)c1,-8.02%
11,O=C(CCNC(=O)c1ccccc1)NN=Cc1ccc(Br)o1,-13.4%
12,O=C(Cn1cc(C(=O)c2cccs2)c2ccccc21)NCc1cccs1,-5.26%
13,O=C(Nc1ccc(Oc2ccccc2)cc1)C1CCN(S(=O)(=O)c2ccc(Cl)cc2)CC1,-10.9%
14,CC1CCN(S(=O)(=O)c2ccc3c(c2)N(CC(=O)NCc2ccccc2Cl)C(=O)CO3)CC1,15.7%
15,CCCN1CCc2nc(N3CCN(C)CC3)ncc2C1,0.276%
16,CCCCCc1c(-c2ccc(OC)c(OC)c2)ncn1CCc1ccccc1OC,-102% (active)
17,CC1CN(C(=O)c2cc(COc3c(F)cccc3F)on2)CCN1C (stereo not drawn),3.63%
18,CC(=O)Nc1cccc(-c2ccnc3c2CC(C)(C(=O)NCc2ccccc2)O3)c1 (stereo not drawn),-79.4% (active)
19,Cc1sc2ncn(CC(=O)N3CCN(c4ccc(F)cc4)CC3)c(=O)c2c1S(=O)(=O)N1CCN(c2ncccn2)CC1,-4.66%
20,NC(=O)c1ccc(NC(=O)COC(=O)C(Cc2ccccc2)NC(=O)c2ccccc2)cc1 (stereo not drawn),10.9%
21,Cc1ccc(Cn2c(=O)n(-c3ccc(C)cc3)c(=O)c3c2c2cc(C)ccc2n3C)cc1,5.49%
22,O=C(NCCc1ccccc1)c1ccc2c(c1)N(Cc1ccccc1)C(=O)c1ccccc1S2(=O)=O,3.01%

row,SMILES,"activity change, negative = inhibition"
1,CC(=O)Nc1cc(-c2cccc(CO)c2)cn2c(-c3cccc(C(F)(F)F)c3)cnc12,71.5%
2,COC(=O)c1ccc(Cn2c(SCC(=O)N(C)c3ccccc3)nc3ccccc32)cc1,-6.59%
3,O=C(COC(=O)c1cc([N+](=O)[O-])ccc1NCc1ccccc1)NC1CCCCC1,-19.2%
4,COc1ccc(C2=CC(c3ccccc3Cl)n3nc(-c4ccc(Cl)cc4)nc3N2)cc1 (stereo not drawn),-32.6%
5,CCOc1ccc(-c2cn(S(=O)(=O)c3cccc4nsnc34)nc2N)cc1,-29.7%
6,CCn1c(SCC(=O)NC2CC2)nnc1-c1ccccn1,-72.6% (active)
7,O=C(CSc1nnc(Cn2cnc3ccccc32)o1)c1ccccc1,-35.1%
8,CN(Cc1ccccc1)c1ncnc2onc(-c3ccc(F)cc3)c12,-33.7%
9,CCOc1ccc(C2CC(=O)c3c([nH]c(C(=O)OCc4ccccc4)c3C)C2)cc1 (stereo not drawn),-87.7% (active)
10,Cc1ccc(NC(=O)C(Cc2ccccc2)NS(=O)(=O)c2ccc3c(c2)oc(=O)n3C)cc1C (stereo not drawn),1.25%
11,COc1ccc(-c2nn(CC(=O)NC3CCCC3)c3c2cnc2ccc(F)cc23)cc1,35.7%
12,CCc1ccc(C2CC(=O)c3c([nH]c(C(=O)OCc4ccc(C)cc4)c3C)C2)cc1 (stereo not drawn),-27.1%
13,C=CCNC(=S)NNC(=O)c1ccc(Br)o1,-7.15%
14,COc1cc(NS(=O)(=O)c2ccc3ccccc3c2)c2ncccc2c1,-79.8% (active)
15,Cc1ccccc1-c1nc(SCC(=O)N(C)c2ccccc2)c2c(=O)n(C)c(=O)n(C)c2n1,27.2%
16,O=C(OCc1cc(=O)n2nc(C3CC3)sc2n1)c1ccccc1Cl,-5.87%
17,CCOc1ccc(S(=O)(=O)N2CCCCC2)cc1NC(=O)CN1CCCC1c1cccs1 (stereo not drawn),-90% (active)
18,Cc1cccc(C(=O)OC(C)C(=O)NC2CCCc3ccccc32)c1O (stereo not drawn),-10.7%
19,[O-][n+]1onc2c1CCc1[nH]c(-c3ccccc3)nc1-2,-99.3% (active)
20,CCc1ccc(N(CC)c2ncnc3nc[nH]c23)cc1,-84.7% (active)
21,Cc1ccc(Cn2c(=O)n(Cc3nc(-c4ccccc4)no3)c(=O)c3cc4c(cc32)OCO4)cc1,-3.37%
22,CCOc1ccc(N(CC)C(=O)c2noc3c2COc2ccc(C)cc2-3)cc1,-7.27%
